± gives the standard deviation of the averaged measurements. Whole data set: some 25,000 sequences, median “ln(normalized median fluorescence intensity)” near 7.9, cut for the highest 2% near 11. The sample holds the highest values, similar sequences and a random draw of the others, so the mix is not that of the screen.

This note sets out measurements from the supplement of paper PMC11417369.

The experiment has as its system PfAP2-I AP2 domain 3 (GST-tagged). Description: gcPBM binding intensity (ln(normalized median fluorescence intensity)); higher = stronger DNA binding. Put shortly: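 Probes on an Agilent 4 × 180k array were primer-extended, double-stranded and 36 bp long, taken from intergenic genomic regions, with negative controls added. GST-tagged P. falciparum DNA-binding domains from E. coli, about 25 μg on average, were applied to the array for 1 h in 1× PBS containing 1% milk, 0.2 mg/ml BSA, 0.5% salmon testes DNA and 0.03% Triton X-100. Binding intensity, obtained after Alexa488 anti-GST antibody detection and a 488 nm scan, is the highest Masliner-normalised natural-log median intensity across replicate spots of either probe orientation.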
On to “TCTTTATATCATCTTTCTAAATATATATATATATAA [CACACA_negctrl_site77]”, for which the “gcPBM binding intensity (ln)” value stood at 7.84 ± 0.55.

“AATGAGAAGGACTGCACACTAAAATGGAAGGAGAAA [CACACA_site1575]”: the “gcPBM binding intensity (ln)” value is 8.28 ± 0.79.

For the sequence “CCATTAAGACACATTGCACACGTGCACCCATAGAAA [CACACA_site4388]”, the “gcPBM binding intensity (ln)” value came to 10.79 ± 0.021.

As to “GTCAATATTTAGATATGTACTAAGGAGTGCTATATA [XGTACX_site222]”, the “gcPBM binding intensity (ln)” value was 10.2 ± 0.55.

With “TATGTGTGACAAAATTGTACGGTCTCTTTATTTTGT [XGTACX_site2679]”, the “gcPBM binding intensity (ln)” value turned out to be 7.72 ± 0.54.

For the sequence “ATAAAGAATATAAATACACACTTAAATATAGATTAT [CACACA_site7804]”, the “gcPBM binding intensity (ln)” value came out at 7.6 ± 0.45.

Take “AATTTAATATAATGCACACATAAAAAAAAATTCAAA [CACACA_site2062]”: the “gcPBM binding intensity (ln)” value was 11 ± 0.79.

As for “TAAAAAATGATAGAAGTGCATAAAATAATATATATA [GTGCAC_site9904]”, the “gcPBM binding intensity (ln)” value was 10.4 ± 0.13.

With “AAAATTATGCAGTAGGTGCAATACCCTCGGCTTTTT [GTGCAC_site9556]”, the “gcPBM binding intensity (ln)” value amounted to 11.1 ± 0.64.

On to “AGTGCATAATATTTATGTACGTATCACATATATTTT [XGTACX_site5166]”, for which the “gcPBM binding intensity (ln)” value amounted to 11.3 ± 0.83.

Take “CAATGCAAGGCTTAAAAAAATGGGCATATTATATAT [GTGCAC_negctrl_site304]”: the “gcPBM binding intensity (ln)” value is 7.79 ± 0.83.

As for “TATATATAATATTATACACACATATCTGCATAATAT [CACACA_site4202]”, the “gcPBM binding intensity (ln)” value turned out to be 8.13 ± 0.49.

Turning to “GAAATATAATTTATTACACACATTTTAAAAAAATTC [CACACA_site1087]”, the “gcPBM binding intensity (ln)” value stood at 7.74 ± 0.18.

As to “TATATACGCAAACACACACACACATACACCCACATA [CACACA_site1724]”, the “gcPBM binding intensity (ln)” value was found to be 8.09 ± 0.31.

Turning to “AAAAATAAACAATATATAGTTATATATATATATATA [TGCATGCA_negctrl_site82]”, the “gcPBM binding intensity (ln)” value was 9.29 ± 0.69.

Take ATATATATATATATTGTGCACAAAAAAAAATAAGCA: the “gcPBM binding intensity (ln)” value turned out to be 11.2 ± 0.15.

For “TGTGCACGCATATACACACACAAATACAATGATAAA [CACACA_site6656]”, the “gcPBM binding intensity (ln)” value was found to be 8.92 ± 0.11.

As for “GTGTGGTTACAGACACGAACACATTTTTTAAATATT [CACACA_negctrl_site83]”, the “gcPBM binding intensity (ln)” value was determined as 7.83 ± 0.28.

“TACACACCTAACTATGCATGCATCAATATAGTGGAT [TGCATGCA_site443]”: the “gcPBM binding intensity (ln)” value is 7.76 ± 0.75.

As for “CATATAAGACAAAAGGTGCAATTTTAATGCTTTTAT [GTGCAC_site9432]”, the “gcPBM binding intensity (ln)” value is 9.99 ± 0.071.

On to “ATATTTTAATTATAAAGTACATAAAAATATATAAAC [XGTACX_site6705]”, for which the “gcPBM binding intensity (ln)” value was 7.92 ± 0.35.

Take “AATTTTTTTTTCTTTTGTACGTAAATATGTGTAGGC [XGTACX_site215]”: the “gcPBM binding intensity (ln)” value amounted to 8.33 ± 0.26.

For the sequence “CTATATTTTTAAAAATGTACTTTATAATAAAATACT [XGTACX_site3593]”, the “gcPBM binding intensity (ln)” value was 7.83 ± 0.32.

Take “TTTTTCCTATTTTTAGTGCACATATAAATAAATAAA [GTGCAC_site9821]”: the “gcPBM binding intensity (ln)” value stood at 11.6 ± 0.23.

Turning to “CAATTTTACTCATAAACACACATATATATGTTATTA [CACACA_site3152]”, the “gcPBM binding intensity (ln)” value stood at 7.66 ± 0.53.

Regarding GGTATTTATGGACGCGTGCACACACATATGAACAAA, the “gcPBM binding intensity (ln)” value stood at 9.9 ± 0.14.

Take TATGTTTTTGAATGAGTGCATTAAAATAAAACATTT: the “gcPBM binding intensity (ln)” value was determined as 11.3 ± 0.61.

In the case of AAAAAGGTTAAGGTAGTGCATAATAAAGAATATTAA, the “gcPBM binding intensity (ln)” value turned out to be 11 ± 0.45.

Turning to “TACATATTTAAATACTGTACTCAAAAGAATTGTGCA [XGTACX_site2250]”, the “gcPBM binding intensity (ln)” value turned out to be 8.11 ± 0.11.

As to “TAAAAATAAAGAAAATGTACATAAATAAAAATAAAG [XGTACX_site2279]”, the “gcPBM binding intensity (ln)” value turned out to be 8.14 ± 0.69.

“TTTTTTTTTCTTCTTTTCAAATTTAAGAAATTATAA [CACACA_negctrl_site18]”: the “gcPBM binding intensity (ln)” value was 7.55 ± 0.57.

As for “ATAAAGAATATAAATACACACTTAAATATATATTAT [CACACA_site6071]”, the “gcPBM binding intensity (ln)” value amounted to 7.64 ± 0.44.

For “CATTTTATAAAAAGCACACATATAGTTATATGCACA [CACACA_site3691]”, the “gcPBM binding intensity (ln)” value was 10.7 ± 0.91.

As to “TATATATATAAATACACACACACCGTCCGTGTTAAA [CACACA_site5623]”, the “gcPBM binding intensity (ln)” value was 8.54 ± 0.53.

Take “ATATGCATAAAAAGAGGTACACATAAAATATATATA [XGTACX_site5864]”: the “gcPBM binding intensity (ln)” value amounted to 8.19 ± 0.64.

For the sequence “TAGGAAAAAAATACAGTGCAATTTTTATATAAATAA [GTGCAC_site9979]”, the “gcPBM binding intensity (ln)” value was 8.62 ± 0.5.

On to “TTTATATTTATGTAGGTGCATTTGTTTACAACATAT [GTGCAC_site9511]”, for which the “gcPBM binding intensity (ln)” value stood at 10.8 ± 0.71.

For “AAATGTTATAACTCTTGAAAAAACAAAATATCATCA [CACACA_negctrl_site1156]”, the “gcPBM binding intensity (ln)” value was 7.57 ± 0.49.

On to “ATATTGCTTATTTGATGTACGAATACACTAGTATTA [XGTACX_site4536]”, for which the “gcPBM binding intensity (ln)” value was 7.79 ± 0.64.

TTTTTGTTATTTTTAGTGCACATTTAAGGGTGTATT: the “gcPBM binding intensity (ln)” value was 11.4 ± 0.53.

For the sequence TTAATTAATTTTTCAGTGCAAATAAAAAATATTTAA, the “gcPBM binding intensity (ln)” value stood at 10.4 ± 0.64.

With “AAATCGTGTACATTGACACACATAATTTTTTTTATA [CACACA_site2463]”, the “gcPBM binding intensity (ln)” value came out at 8.09 ± 0.38.

“AAAAAATTAAAAATCACACATAAATATATATAAAAA [CACACA_site4192]”: the “gcPBM binding intensity (ln)” value was determined as 7.53 ± 0.67.

In the case of AAATAACCCACGTGCATGCACTTCAATAACTGAACT, the “gcPBM binding intensity (ln)” value amounted to 11.3 ± 0.14.

Consider “ATCTGTCGACAGGACAGTACACAGTAGCCAGTAACT [XGTACX_site2001]”, for which the “gcPBM binding intensity (ln)” value was 7.63 ± 0.76.

Turning to “TATATAAATTTAATAACACACATATAAAAATGAATT [CACACA_site2366]”, the “gcPBM binding intensity (ln)” value was 7.61 ± 0.55.

Consider ACCAATAAATATTTGGTGCATACATATATATATATA, for which the “gcPBM binding intensity (ln)” value turned out to be 10.31 ± 0.064.
